Assay results from ChEMBL document CHEMBL1961873, “Compounds: GSK PKIS; Assays: Nanosyn kinase panel” (2012).

Tests used:
[1] = target: Tyrosine-protein kinase CSK (Homo sapiens) (UniProt P41240); conditions: at 1 µM;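 further: each value is an averaged inhibition reading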
[2] = target: T1, Discoidin domain-containing receptor 2 (Homo sapiens) (UniProt Q16832); conditions: at 0.1 µM
T1 sequence (whole entry): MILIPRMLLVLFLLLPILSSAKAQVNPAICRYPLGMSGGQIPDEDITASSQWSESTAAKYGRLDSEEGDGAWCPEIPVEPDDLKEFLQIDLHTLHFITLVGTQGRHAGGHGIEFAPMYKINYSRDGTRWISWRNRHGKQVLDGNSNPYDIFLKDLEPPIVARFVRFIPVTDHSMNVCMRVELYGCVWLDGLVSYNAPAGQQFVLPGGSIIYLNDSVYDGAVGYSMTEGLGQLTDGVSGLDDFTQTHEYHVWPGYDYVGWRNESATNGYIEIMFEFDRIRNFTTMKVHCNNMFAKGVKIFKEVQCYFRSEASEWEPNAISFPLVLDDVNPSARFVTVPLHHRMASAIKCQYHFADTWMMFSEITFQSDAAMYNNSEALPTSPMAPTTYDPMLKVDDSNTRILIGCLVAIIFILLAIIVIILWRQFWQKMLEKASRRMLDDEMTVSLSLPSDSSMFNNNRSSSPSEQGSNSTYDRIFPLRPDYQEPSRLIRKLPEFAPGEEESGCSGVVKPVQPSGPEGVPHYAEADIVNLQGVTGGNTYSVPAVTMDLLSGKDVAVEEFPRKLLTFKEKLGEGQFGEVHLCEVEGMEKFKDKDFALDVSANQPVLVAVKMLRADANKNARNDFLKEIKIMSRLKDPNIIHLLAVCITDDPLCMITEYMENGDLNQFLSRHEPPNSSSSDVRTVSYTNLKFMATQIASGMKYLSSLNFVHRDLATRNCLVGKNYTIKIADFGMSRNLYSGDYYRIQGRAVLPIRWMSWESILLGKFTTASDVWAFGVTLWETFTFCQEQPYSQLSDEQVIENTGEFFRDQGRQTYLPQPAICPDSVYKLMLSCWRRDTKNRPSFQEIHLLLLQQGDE

[3] = target: T1, Discoidin domain-containing receptor 2 (Homo sapiens); conditions: at 1 µM
[4] = target: Epidermal growth factor receptor (Homo sapiens) (UniProt P00533); conditions: at 0.1 µM
[5] = target: Epidermal growth factor receptor (Homo sapiens) (UniProt P00533); conditions: at 1 µM
[6] = tested on: Epidermal growth factor receptor (Homo sapiens), P00533 [L858R]; conditions: at 0.1 µM
[7] = tested on: Epidermal growth factor receptor (Homo sapiens), P00533 [L858R]; conditions: at 1 µM
[8] = tested on: Epidermal growth factor receptor (Homo sapiens), P00533 [L861Q]; conditions: at 0.1 µM
[9] = tested on: Epidermal growth factor receptor (Homo sapiens), P00533 [L861Q]; conditions: at 1 µM
[10] = tested on: Epidermal growth factor receptor (Homo sapiens), P00533 [T790M]; conditions: at 0.1 µM
[11] = tested on: Epidermal growth factor receptor (Homo sapiens), P00533 [T790M]; conditions: at 1 µM
[12] = tested on: Epidermal growth factor receptor (Homo sapiens), P00533 [L858R,T790M]; conditions: at 0.1 µM
[13] = tested on: Epidermal growth factor receptor (Homo sapiens), P00533 [L858R,T790M]; conditions: at 1 µM
[14] = target: Ephrin type-A receptor 2 (Homo sapiens) (UniProt P29317); conditions: at 0.1 µM
[15] = target: Ephrin type-A receptor 2 (Homo sapiens) (UniProt P29317); conditions: at 1 µM
[16] = target: T2, Ephrin type-A receptor 3 (Homo sapiens) (UniProt P29320); conditions: at 0.1 µM
T2 sequence (whole entry): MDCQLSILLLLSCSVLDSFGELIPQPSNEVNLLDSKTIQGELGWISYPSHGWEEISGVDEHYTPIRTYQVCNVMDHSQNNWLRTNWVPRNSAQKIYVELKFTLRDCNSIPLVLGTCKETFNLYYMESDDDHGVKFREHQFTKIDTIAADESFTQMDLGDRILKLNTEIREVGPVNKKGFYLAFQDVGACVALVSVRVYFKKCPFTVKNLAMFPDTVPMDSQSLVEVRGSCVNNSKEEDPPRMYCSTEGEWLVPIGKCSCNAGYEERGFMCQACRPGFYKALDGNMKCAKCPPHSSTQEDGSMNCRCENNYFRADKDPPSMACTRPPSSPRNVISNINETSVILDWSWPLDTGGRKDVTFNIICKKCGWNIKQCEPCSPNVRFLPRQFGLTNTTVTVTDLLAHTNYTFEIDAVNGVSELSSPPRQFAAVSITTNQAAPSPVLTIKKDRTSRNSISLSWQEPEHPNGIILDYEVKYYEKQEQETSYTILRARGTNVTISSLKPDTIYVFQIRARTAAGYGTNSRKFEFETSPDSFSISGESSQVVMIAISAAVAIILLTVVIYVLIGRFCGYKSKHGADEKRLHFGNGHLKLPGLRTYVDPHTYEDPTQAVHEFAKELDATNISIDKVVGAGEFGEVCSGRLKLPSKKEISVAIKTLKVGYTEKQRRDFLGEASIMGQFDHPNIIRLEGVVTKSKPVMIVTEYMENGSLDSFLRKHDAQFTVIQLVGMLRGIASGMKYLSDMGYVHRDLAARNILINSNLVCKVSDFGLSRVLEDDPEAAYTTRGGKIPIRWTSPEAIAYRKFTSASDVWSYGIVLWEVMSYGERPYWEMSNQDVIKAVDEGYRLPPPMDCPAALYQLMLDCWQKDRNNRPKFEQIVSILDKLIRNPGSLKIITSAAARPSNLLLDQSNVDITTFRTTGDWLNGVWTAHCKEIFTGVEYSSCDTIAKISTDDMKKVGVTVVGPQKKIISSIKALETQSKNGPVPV

[17] = target: T2, Ephrin type-A receptor 3 (Homo sapiens); conditions: at 1 µM
[18] = target: Ephrin type-A receptor 4 (Homo sapiens) (UniProt P54764); conditions: at 0.1 µM
[19] = target: Ephrin type-A receptor 4 (Homo sapiens) (UniProt P54764); conditions: at 1 µM
[20] = target: T3, Ephrin type-B receptor 2 (Homo sapiens) (UniProt P29323); conditions: at 0.1 µM;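 further: reported as mean inhibition of EPHB2, from the GSK PKIS dataset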
T3 sequence (whole entry): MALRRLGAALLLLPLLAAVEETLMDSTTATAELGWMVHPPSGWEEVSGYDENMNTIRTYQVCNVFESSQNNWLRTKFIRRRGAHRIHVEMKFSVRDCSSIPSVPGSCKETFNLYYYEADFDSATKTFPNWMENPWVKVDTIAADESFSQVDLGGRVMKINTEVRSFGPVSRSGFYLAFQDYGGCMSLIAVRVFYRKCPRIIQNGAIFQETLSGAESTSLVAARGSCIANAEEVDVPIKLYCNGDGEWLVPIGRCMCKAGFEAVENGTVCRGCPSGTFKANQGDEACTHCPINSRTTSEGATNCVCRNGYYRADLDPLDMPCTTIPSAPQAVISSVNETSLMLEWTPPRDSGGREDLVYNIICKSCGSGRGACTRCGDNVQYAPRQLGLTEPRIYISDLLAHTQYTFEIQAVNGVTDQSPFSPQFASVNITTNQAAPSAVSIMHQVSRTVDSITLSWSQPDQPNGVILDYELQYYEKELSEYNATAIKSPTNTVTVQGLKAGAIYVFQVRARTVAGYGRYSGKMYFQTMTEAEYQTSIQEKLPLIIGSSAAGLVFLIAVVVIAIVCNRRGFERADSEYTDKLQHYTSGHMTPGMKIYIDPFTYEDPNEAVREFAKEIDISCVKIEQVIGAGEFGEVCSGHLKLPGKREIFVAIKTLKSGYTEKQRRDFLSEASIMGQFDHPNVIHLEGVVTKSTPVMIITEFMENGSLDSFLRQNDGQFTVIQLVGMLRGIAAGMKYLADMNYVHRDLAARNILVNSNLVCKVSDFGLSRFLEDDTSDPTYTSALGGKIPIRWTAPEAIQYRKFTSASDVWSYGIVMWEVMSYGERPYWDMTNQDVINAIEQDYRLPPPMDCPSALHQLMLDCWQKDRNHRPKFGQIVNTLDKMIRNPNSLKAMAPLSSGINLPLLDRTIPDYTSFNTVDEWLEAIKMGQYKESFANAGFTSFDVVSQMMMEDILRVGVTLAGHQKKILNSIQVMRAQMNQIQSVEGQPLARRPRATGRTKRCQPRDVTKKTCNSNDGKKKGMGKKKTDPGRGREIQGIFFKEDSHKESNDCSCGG

Chain of Epidermal growth factor receptor (Homo sapiens), P00533 [T790M] (P00533 whole entry T790M): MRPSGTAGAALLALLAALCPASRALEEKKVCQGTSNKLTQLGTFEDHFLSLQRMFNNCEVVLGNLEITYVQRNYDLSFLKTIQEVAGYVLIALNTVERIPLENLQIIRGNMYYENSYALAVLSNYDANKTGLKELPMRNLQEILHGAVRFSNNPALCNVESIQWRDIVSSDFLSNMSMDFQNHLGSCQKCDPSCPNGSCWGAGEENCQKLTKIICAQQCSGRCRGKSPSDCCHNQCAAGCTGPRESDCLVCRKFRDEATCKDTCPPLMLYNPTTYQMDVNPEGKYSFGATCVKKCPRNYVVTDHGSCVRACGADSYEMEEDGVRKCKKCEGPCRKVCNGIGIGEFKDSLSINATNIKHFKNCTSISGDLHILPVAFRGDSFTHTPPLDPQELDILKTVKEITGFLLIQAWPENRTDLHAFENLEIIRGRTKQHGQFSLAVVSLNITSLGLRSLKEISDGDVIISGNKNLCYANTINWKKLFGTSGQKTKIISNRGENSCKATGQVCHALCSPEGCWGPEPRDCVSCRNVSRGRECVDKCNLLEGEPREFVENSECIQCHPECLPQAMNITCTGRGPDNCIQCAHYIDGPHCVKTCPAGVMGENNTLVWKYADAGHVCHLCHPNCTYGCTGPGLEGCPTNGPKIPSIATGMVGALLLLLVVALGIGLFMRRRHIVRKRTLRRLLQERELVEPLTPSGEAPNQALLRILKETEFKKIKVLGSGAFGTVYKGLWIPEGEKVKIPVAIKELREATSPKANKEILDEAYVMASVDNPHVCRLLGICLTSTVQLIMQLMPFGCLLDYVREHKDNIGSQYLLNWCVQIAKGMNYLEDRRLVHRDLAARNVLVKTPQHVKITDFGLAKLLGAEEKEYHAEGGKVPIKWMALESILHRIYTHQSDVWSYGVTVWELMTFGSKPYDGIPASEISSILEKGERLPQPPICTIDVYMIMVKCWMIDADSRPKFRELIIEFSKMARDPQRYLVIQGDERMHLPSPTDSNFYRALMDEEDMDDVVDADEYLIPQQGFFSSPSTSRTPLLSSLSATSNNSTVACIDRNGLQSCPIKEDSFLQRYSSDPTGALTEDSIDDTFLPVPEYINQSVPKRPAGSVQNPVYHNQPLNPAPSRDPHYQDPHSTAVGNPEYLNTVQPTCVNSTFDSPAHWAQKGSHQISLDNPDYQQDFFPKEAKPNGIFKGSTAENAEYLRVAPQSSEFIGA
Chain of Ephrin type-A receptor 4 (Homo sapiens) (P54764 whole entry): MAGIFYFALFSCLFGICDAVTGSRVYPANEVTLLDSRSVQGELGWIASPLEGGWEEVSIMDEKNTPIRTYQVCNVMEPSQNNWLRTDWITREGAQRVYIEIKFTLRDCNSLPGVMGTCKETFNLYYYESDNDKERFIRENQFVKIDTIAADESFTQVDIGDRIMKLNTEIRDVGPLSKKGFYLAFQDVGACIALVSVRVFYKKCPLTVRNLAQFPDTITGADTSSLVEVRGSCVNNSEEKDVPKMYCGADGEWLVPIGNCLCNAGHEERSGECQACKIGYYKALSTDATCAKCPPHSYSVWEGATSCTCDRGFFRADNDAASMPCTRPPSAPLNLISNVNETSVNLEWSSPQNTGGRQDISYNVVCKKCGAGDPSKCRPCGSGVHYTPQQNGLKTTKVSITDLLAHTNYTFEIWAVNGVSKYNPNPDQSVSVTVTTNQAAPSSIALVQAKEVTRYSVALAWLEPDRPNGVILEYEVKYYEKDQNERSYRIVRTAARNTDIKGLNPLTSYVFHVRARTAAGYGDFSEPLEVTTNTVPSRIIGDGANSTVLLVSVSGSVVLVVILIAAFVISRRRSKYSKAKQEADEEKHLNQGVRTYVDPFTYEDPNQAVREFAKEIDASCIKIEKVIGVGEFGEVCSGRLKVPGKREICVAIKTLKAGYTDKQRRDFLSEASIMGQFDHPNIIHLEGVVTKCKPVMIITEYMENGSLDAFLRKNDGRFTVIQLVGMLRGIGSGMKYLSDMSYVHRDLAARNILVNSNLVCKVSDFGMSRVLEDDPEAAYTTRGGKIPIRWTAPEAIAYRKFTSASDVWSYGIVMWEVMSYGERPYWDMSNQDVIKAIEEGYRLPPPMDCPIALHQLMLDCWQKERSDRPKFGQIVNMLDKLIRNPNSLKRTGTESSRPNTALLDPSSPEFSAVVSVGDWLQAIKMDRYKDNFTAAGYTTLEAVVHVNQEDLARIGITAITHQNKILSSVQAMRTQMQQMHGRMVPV
Chain of Epidermal growth factor receptor (Homo sapiens), P00533 [L858R,T790M] (P00533 whole entry T790M/L858R, looked up): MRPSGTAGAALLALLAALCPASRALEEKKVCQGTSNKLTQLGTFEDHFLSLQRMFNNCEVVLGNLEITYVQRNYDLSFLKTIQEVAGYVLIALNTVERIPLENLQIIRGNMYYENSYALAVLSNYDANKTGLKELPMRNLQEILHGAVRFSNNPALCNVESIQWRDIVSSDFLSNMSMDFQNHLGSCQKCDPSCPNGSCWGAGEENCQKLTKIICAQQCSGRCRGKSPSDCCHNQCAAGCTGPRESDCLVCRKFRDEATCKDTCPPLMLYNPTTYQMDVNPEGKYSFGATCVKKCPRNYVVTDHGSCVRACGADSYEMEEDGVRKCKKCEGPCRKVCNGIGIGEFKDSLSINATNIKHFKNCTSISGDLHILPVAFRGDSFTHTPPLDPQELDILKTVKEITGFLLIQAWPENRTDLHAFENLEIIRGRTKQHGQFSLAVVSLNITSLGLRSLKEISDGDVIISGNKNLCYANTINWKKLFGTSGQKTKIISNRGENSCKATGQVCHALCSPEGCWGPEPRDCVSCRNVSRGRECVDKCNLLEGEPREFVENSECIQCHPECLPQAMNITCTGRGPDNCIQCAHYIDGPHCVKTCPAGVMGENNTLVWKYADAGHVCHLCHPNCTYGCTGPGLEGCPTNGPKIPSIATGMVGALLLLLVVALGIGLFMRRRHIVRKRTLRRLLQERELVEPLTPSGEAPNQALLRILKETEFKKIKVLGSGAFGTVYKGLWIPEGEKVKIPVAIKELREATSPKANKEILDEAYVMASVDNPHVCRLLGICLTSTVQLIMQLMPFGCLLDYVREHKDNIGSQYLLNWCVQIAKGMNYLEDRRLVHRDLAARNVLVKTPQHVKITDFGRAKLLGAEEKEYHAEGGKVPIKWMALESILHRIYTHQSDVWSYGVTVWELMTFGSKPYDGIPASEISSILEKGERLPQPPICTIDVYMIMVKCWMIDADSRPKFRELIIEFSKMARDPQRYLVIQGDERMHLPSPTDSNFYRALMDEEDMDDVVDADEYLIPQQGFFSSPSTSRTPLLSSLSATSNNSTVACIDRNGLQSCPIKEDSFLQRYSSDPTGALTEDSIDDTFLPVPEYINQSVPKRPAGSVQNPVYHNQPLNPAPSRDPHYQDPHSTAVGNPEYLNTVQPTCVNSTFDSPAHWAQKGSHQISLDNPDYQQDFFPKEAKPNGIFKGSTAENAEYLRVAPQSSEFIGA
Chain of Ephrin type-A receptor 2 (Homo sapiens) (P29317 whole entry): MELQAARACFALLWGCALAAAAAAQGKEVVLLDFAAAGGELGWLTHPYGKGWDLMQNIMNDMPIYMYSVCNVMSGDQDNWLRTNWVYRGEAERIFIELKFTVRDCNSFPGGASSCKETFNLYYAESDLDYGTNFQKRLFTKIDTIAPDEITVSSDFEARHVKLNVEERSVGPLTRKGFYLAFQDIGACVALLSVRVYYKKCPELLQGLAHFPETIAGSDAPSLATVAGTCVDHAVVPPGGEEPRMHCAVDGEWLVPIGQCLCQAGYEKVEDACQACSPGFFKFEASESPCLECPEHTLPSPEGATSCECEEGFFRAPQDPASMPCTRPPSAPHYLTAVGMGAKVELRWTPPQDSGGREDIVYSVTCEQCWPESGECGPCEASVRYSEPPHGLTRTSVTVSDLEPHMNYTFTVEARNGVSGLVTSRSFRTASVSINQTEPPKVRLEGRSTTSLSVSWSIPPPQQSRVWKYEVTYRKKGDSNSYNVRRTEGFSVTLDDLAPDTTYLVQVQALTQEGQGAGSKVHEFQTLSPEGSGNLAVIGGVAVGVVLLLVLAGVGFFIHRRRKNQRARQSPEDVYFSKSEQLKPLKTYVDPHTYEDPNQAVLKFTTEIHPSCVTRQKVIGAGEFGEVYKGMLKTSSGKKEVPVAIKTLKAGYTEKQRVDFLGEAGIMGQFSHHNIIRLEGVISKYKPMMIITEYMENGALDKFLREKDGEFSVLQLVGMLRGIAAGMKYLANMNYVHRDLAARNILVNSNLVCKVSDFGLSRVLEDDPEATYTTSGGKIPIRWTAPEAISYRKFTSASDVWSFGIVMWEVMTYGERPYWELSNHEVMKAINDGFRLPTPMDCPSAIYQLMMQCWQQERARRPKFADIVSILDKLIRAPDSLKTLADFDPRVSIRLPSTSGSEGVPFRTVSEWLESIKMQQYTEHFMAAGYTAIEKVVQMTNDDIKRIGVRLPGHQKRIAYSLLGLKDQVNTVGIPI
Chain of Tyrosine-protein kinase CSK (Homo sapiens) (P41240 2-450 limits assumed): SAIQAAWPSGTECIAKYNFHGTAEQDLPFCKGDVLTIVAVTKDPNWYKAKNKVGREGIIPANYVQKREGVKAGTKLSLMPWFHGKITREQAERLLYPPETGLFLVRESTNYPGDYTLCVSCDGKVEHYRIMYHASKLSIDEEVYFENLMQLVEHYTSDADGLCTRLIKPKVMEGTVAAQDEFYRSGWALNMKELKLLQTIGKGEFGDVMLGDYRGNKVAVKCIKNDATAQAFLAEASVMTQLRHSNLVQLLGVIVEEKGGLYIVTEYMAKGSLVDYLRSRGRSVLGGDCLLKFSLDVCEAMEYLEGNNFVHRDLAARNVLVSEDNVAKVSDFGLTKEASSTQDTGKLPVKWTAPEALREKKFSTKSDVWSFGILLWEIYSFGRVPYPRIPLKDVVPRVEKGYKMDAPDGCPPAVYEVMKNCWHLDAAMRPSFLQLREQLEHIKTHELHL

| Structure (SMILES) | inhibition [1] [%] | inhibition [2] [%] | inhibition [3] [%] | inhibition [4] [%] | inhibition [5] [%] | inhibition [6] [%] | inhibition [7] [%] | inhibition [8] [%] | inhibition [9] [%] | inhibition [10] [%] | inhibition [11] [%] | inhibition [12] [%] | inhibition [13] [%] | inhibition [14] [%] | inhibition [15] [%] | inhibition [16] [%] | inhibition [17] [%] | inhibition [18] [%] | inhibition [19] [%] | inhibition [20] [%] |
| --- | --- | --- | --- | --- | --- | --- | --- | --- | --- | --- | --- | --- | --- | --- | --- | --- | --- | --- | --- | --- |
| COC(=O)c1ccc2c(c1)C(=Cc1cc(Br)c(O)c(Br)c1)C(=O)N2 | 5.89 | 2.18 | 7.08 | 3.97 | 2.76 | -1.26 | 11.3 | 0.68 | 4.11 | 0.31 | 0.92 | -1.65 | 2.81 | 1.71 | 0.89 | 0.28 | 4.62 | 6.35 | 12.2 | 6.3 |
| COc1cc2ncn(-c3cc(OCc4ccccc4S(C)(=O)=O)c(C#N)s3)c2cc1OC | 4.26 | 2.02 | 8.19 | 3.74 | 11.8 | 9.37 | 45.8 | 3.09 | 8.31 | 3.02 | 8.63 | 16.9 | 62.5 | 9.06 | 34.4 | 8.09 | 13.6 | 15.2 | 57.3 | 14 |
| Cc1ccc(Nc2ccnc(Nc3cccc(C(N)=O)c3)n2)cc1O | 35.4 | 5.32 | 30 | -1.74 | 11.7 | 5.83 | 32 | 4.18 | 13 | 3.21 | 14.9 | 2.53 | 5.38 | 1.66 | 23.3 | 14.3 | 33.9 | 17.1 | 62.9 | 8.62 |
| Nc1nccc(-c2c(-c3ccc(F)cc3)ncn2CCCN2CCOCC2)n1 | 2.85 | -0.61 | -1.04 | -0.84 | 6.38 | 5.87 | 31.9 | 4.34 | 10.9 | 2.78 | 3.66 | 3.71 | 0.56 | -0.08 | 0.96 | 0.74 | 3.02 | 7.96 | 9.12 | 4.96 |
| CCn1c(-c2nonc2N)nc2ccc(F)cc21 | 8.91 | 0.92 | 4.58 | 12.1 | 13.4 | 4.05 | 12.7 | 4.88 | 8.61 | 3 | 6.26 | 3.36 | 6.82 | 0.18 | 0.43 | 4.17 | 4.99 | 11.3 | 15 | 7.78 |
| c1ccc(Cc2nc3ccc(Nc4ncnc5ccccc45)cc3[nH]2)cc1 | 30.9 | 0.85 | 1.06 | 24.3 | 67.2 | 2.32 | 11.3 | 12 | 22.2 | 2.05 | 2.67 | 1.06 | -0.39 | 1.21 | 0.81 | 4.49 | 4.41 | 9.01 | 11.7 | 8.45 |
| CS(=O)(=O)Nc1cccc(-c2ccc3c(NC(=O)C4CC4)n[nH]c3c2)c1 | -2.39 | 0.9 | 0.99 | 0.81 | 0.31 | -0.89 | -1.93 | 1.44 | -2.52 | -1.89 | -1.01 | 0.55 | -1.6 | 0.19 | 1.68 | 1.66 | -1.02 | 1.83 | -7.46 | -4.01 |
| C[C@@H](Oc1cc(-n2cnc3ccc(OCC4CCN(C)CC4)cc32)sc1C(N)=O)c1ccccc1C(F)(F)F | -1.36 | -1.18 | -4.23 | 2.6 | 9.98 | 8.84 | 42.5 | -0.46 | 8.68 | -1.87 | 1.67 | 1.72 | 18.6 | -3.67 | -3.26 | -6.9 | -0.01 | -6.91 | -4.57 | -9.54 |
| CN(C)CCCn1c(-c2nonc2N)nc2cnccc21 | 1.67 | 1.29 | 1.57 | 9.72 | 10.6 | 3.98 | 0.96 | 3.25 | 1.62 | 2.09 | 4.68 | -0.67 | 3.5 | 0.86 | 0.27 | 4.17 | 5.42 | 4.85 | 3.54 | 3.03 |
| Nc1nccc(-c2c(-c3ccc(F)cc3)nn3cc(C(F)(F)F)ccc23)n1 | 1.17 | 1.51 | 5.28 | -0.27 | 3.78 | 1.74 | 11.4 | -0.3 | 3.8 | 0.44 | 2.37 | -0.45 | 1.18 | 0.62 | -0.02 | 0.75 | -0.28 | 2.89 | 5.34 | -9.27 |
| COc1cccc(-n2ncc3c(N/N=C/c4ccc(S(C)(=O)=O)cc4)ncnc32)c1 | 18.2 | 1.49 | 7.83 | 6.5 | 22.6 | 29.7 | 57.8 | 8.34 | 20.6 | 0.29 | 0.63 | 0.79 | 5.78 | -3.2 | 1.45 | -2.15 | -1.2 | 7.26 | 11.7 | 5.46 |
| Cc1nc(-c2ccccc2)n2nc(NCCCN3CCOCC3)ncc12 | 1.69 | 1.13 | 1.28 | 5.65 | 7.11 | 1.69 | 4.22 | 0.9 | 1.99 | -0.64 | 2 | -0.39 | 3.29 | 0.3 | -0.95 | 3.7 | 4.01 | 5.25 | 8.81 | -0.43 |
| CCCN1CCCC(c2ccc(Nc3nc(Nc4cc(F)ccc4C(N)=O)c4cc[nH]c4n3)c(OC)c2)C1 (stereo not given) | 4.58 | 2.62 | 4.82 | 7.23 | 38 | 9.57 | 37.5 | 7.28 | 28.4 | 32 | 79.3 | 55.5 | 85.6 | -1.17 | -1.1 | 3.86 | 4.27 | 8.97 | 4.53 | 8.14 |
